The values that follow come from PubChem BioAssay (NCI).

This is part of a sample that, as a whole, favours compounds with a hit. Of some 83,000 tested, about 20% had one in any assay.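 48-hour exposure, single concentration, 96-well plates; percent growth endpoint where 0 means no net growth. Active: below 10.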 Values without a mark were called inactive. Active and inactive are the calls of the source.

Common to all, as to assay: NCI-60 one-dose screen, 48 h (100 = growth as untreated, 0 = no growth, -100 = all killed)
Common to all, as to conditions: 10 µM unless noted

The subject of assay [1] is SN12C renal.
For assay [2], the system named is UO-31 renal.
Assay [3] deals with TK-10 renal.
Assay [4] deals with ACHN renal.
Assay [5] deals with CAKI-1 renal.
Assay [6] relates to A498 renal.
For assay [7], the system named is CCRF-CEM leukemia.
Assay [8] concerns MOLT-4 leukemia.
For assay [9], the system named is SR leukemia.

In the case of `Clc1ccc2nc(Cl)c3ccccc3c2c1`, the growth in assay [1] was 87.3%; in assay [2], 4.03% (active); in assay [3], 9.12% (active); in assay [4], 1.26% (active); in assay [5], 76.7%; in assay [6] it was 19.7%. In addition, the growth in assay [7] was 81.6%; in [8] it was 83%; in assay [9], 1.29% (active).
On to `Nc1nonc1-c1nc2ccccc2n1CC(=O)Nc1ccc2c(c1)COC2=O`, for which the growth in assay [1] is 92.2%; in assay [2], 60.6%; in assay [3], 94.7%; in assay [4], 92.2%; in assay [5], 74.5%; in assay [6], 63.7%. Further, the growth in [8] is 101%.
Regarding `CSc1nnc(C2=CC(=O)c3ccccc3C2=O)n1-c1ccccc1`, the growth in assay [1] is 104%; in [2], 67.6%; in [3], 121%; in assay [4], 74.9%; in assay [5], 88.5%; in assay [6] it was 99.4%. In addition, the growth is 36.8% in assay [7], 68.9% in [8] and 70.2% in [9].
Turning to `O=C(/C=C/c1ccc(O)c(O)c1)N1CCN(c2ccc(Cl)cc2)CC1`, the growth is 69.8% in [1]; 24.5% in [2]; 49% in [3]; 48.1% in [4]; 50.5% in [5]; 72.1% in [6]. The growth in assay [7] was 32.6%; in assay [8] it was 27.3%; in assay [9], 26.6%.
With `c1cnc2n[nH]c(Nc3ncnc4c3sc3ncccc34)c2c1`, the growth in assay [1] was 99.7%; in [2], 98.5%; in assay [3] it was 103%; in assay [4], 97.8%; in [5] it was 104%; in [6], 91.3%. Further, the growth in assay [7] was 88.6%; in assay [8], 97.9%; in [9], 101%.
In the case of `Nc1ccc(C2=NN(c3ccccc3)C(c3ccc(Cl)cc3)C2)cc1` (configuration not stated), the growth in assay [1] was 76.9%; in assay [2], 55.1%; in assay [3] it was 74.2%; in assay [4] it was 82.1%; in assay [5] it was 80.9%; in assay [6], 74.7%. Also, the growth in assay [7] is 64.2%; in [8], 62.4%; in [9], 2.52% (active).
With `CCOc1nc(-c2ccccc2)cc2c(O)c(C(=O)n3nc(C)cc3C)[nH]c(=O)c12`, the growth in assay [1] is 101%; in [2], 96%; in [3], 108%; in assay [4] it was 100%; in assay [5], 119%; in [6] it was 101%. Besides, the growth in [7] is 96.5%; in assay [8], 99%; in [9] it was 96.2%.
For the compound `C/C(=C\CCc1ccoc1)CC/C=C(\C)CCCN1CCC(CO)CC1`, the growth in assay [1] was 71.1%; in [2], 75.1%; in assay [3], 97.2%; in [4], 59.4%; in assay [5], 82.7%; in assay [6], 45%. Also, the growth was 37.9% in [7], 24.6% in assay [8] and 2.6% (active) in [9].
With `COc1ccc2nc3cc(Cl)ccc3c(N3CCN(c4ccnc(Nc5ccc(F)cc5)n4)CC3)c2c1`, the growth in assay [1] was 71.5%; in assay [2] it was 56%; in assay [3], 66.1%; in [4], 62.5%; in assay [5] it was 72%; in assay [6], 51.1%. The values for the growth in assay [7], in assay [8] and in [9] were 38.1%, 20% and 43.2%, respectively.
For the compound `Cc1cc2c(cc1C)Nc1sc(NC(=O)CN3CCN(C)CC3)nc1C(=O)N2`, the growth was 103% in [1]; 94.3% in assay [2]; 99.9% in assay [3]; 111% in [4]; 106% in [5]; 102% in assay [6]. For the same compound, the growth in assay [7] was 98.3%; in assay [8], 87.4%; in [9], 79%.
Turning to `C/C(=C\CCc1ccsc1)CC/C=C(\C)CCCN1CCC(CO)CC1`, the growth in assay [1] is 51.5%; in assay [2] it was 23.4%; in assay [3], 22.6%; in [4], 44%; in assay [5] it was 45.3%; in assay [6], 25.5%. Besides, the growth in assay [7] is 2.24% (active); in assay [8], -22.2% (active); in assay [9], -44.8% (active).
Take `COc1ccc(-c2cnnn2-c2cc(OC)c3c(c2)OCO3)cc1`: the growth was 36.8% in assay [1]; 50% in assay [2]; 40% in assay [3]; 38.8% in assay [4]; 29.6% in assay [5]; 0.869% (active) in [7]. Also, the growth in [8] was 4.11% (active); in assay [9] it was -30.4% (active).
With `CSc1nc2c(c(=O)[nH]1)C(c1ccc(Cl)cc1)C1=C(N2)/C(=C/c2ccc(Cl)cc2)CNC1` (configuration not stated), the growth in [1] is 39.7%; in assay [2], 16.8%; in [3] it was 78.9%; in [4] it was 72.5%; in assay [5], 76.8%; in [6], 18.3%. Also, the figures for the growth in assay [8] and in assay [9] were 18.7% and -16.2% (active), respectively.
Regarding `CCC(C)CC(C)C(=O)c1c(O)ccn(O)c1=O` (configuration not stated), the growth is 21.2% in assay [1]; 6.43% (active) in assay [2]; 83.7% in assay [3]; 16.6% in assay [4]; 40.3% in [5]; 115% in assay [6]. For the same compound, the growth in assay [7] is 15.8%; in [8], 9.61% (active); in assay [9], 22.9%.
